Measured values: PubChem BioAssay AID1159580 (chemical genetic matrix, 2015)
Out of some 5,500 compounds screened, about 2,000 (36%) were called active. About 18% were inconclusive and are not listed. Cut-off read from the data, not from the text of the source: active = normalized growth mostly below about 0.91 (no sharp cut-off); inconclusive = no clear call, values can overlap the other calls; inactive = mostly above about 0.92. Some of the results follow.

Test: chemical genetic growth profiling, strain panel (AID 1159580);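 note: tested at 20 µM; growth read once vehicle control cultures reached saturation at 30 °C; 1 = growth at the plate median or of vehicle wells; lower values mean less growth of the strain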
Conditions: growth OD

Measured: normalized growth

CC1CCCC(C)N1NC(=O)c1ccc(Cl)c(S(N)(=O)=O)c1 (stereo unspecified)
active: S. cerevisiae deletion strains, locus YNL322C, strain KRE1 (second series), stronger effect = lower value 1.11 [resistant]
inactive: S. cerevisiae deletion strains, locus YKL009W, strain mrt4, stronger effect = lower value 0.973 | S. cerevisiae deletion strains, locus YKL068W, stronger effect = lower value 0.992 | S. cerevisiae deletion strains, locus YKL085W, strain MDH1 (second series), stronger effect = lower value 0.987 | S. cerevisiae deletion strains, locus YKL085W, strain MDH1, stronger effect = lower value 0.987 | S. cerevisiae deletion strains, locus YKL160W, strain elf1, stronger effect = lower value 0.995 | S. cerevisiae deletion strains, locus YKL190W, strain CNB1, stronger effect = lower value 0.99 | S. cerevisiae deletion strains, locus YKR001C, strain vps1, stronger effect = lower value 1 | S. cerevisiae deletion strains, locus YKR026C, strain gcn3, stronger effect = lower value 0.999 | S. cerevisiae deletion strains, locus YKR091W, strain srl3, stronger effect = lower value 1.02 | S. cerevisiae deletion strains, locus YLL001W, strain dnm1, stronger effect = lower value 1.01 | S. cerevisiae deletion strains, locus YLL026W, stronger effect = lower value 1.02 | S. cerevisiae deletion strains, locus YLL041C, strain sdh2, stronger effect = lower value 0.998 | S. cerevisiae deletion strains, locus YLR027C, strain aat2, stronger effect = lower value 1.03 | S. cerevisiae deletion strains, locus YLR039C, strain RIC1, stronger effect = lower value 0.989 | S. cerevisiae deletion strains, locus YLR058C, strain SHM2, stronger effect = lower value 0.99 | S. cerevisiae deletion strains, locus YLR102C, strain apc9, stronger effect = lower value 0.996 | S. cerevisiae deletion strains, locus YLR113W, strain HOG1, stronger effect = lower value 0.993 | S. cerevisiae deletion strains, locus YLR221C, strain rsa3, stronger effect = lower value 1.04 | S. cerevisiae deletion strains, locus YLR258W, strain gsy2, stronger effect = lower value 0.998 | S. cerevisiae deletion strains, locus YLR262C, strain YPT6 (second series), stronger effect = lower value 1.01 | S. cerevisiae deletion strains, locus YLR262C, strain YPT6, stronger effect = lower value 0.997 | S. cerevisiae deletion strains, locus YLR268W, strain sec22, stronger effect = lower value 0.933 | S. cerevisiae deletion strains, locus YLR320W, strain mms22, stronger effect = lower value 1.02 | S. cerevisiae deletion strains, locus YLR330W, strain CHS5, stronger effect = lower value 0.989 | S. cerevisiae deletion strains, locus YLR342W, strain FKS1 (second series), stronger effect = lower value 1.06 | S. cerevisiae deletion strains, locus YLR342W, strain FKS1, stronger effect = lower value 1.01 | S. cerevisiae deletion strains, locus YLR357W, strain rsc2, stronger effect = lower value 1.05 | S. cerevisiae deletion strains, locus YLR370C, strain arc18, stronger effect = lower value 1.01 | S. cerevisiae deletion strains, locus YLR371W, strain rom2, stronger effect = lower value 1 | S. cerevisiae deletion strains, locus YLR384C, strain iki3, stronger effect = lower value 1.01 | S. cerevisiae deletion strains, locus YLR418C, strain cdc73, stronger effect = lower value 1.01 | S. cerevisiae deletion strains, locus YML016C, strain PPZ1, stronger effect = lower value 0.991 | S. cerevisiae deletion strains, locus YML032C, strain rad52, stronger effect = lower value 0.975 | S. cerevisiae deletion strains, locus YML120C, strain ndi1, stronger effect = lower value 1.01 | S. cerevisiae deletion strains, locus YML124C, strain tub3, stronger effect = lower value 0.988 | S. cerevisiae deletion strains, locus YMR058W, strain fet3, stronger effect = lower value 1.03 | S. cerevisiae deletion strains, locus YMR078C, strain ctf18, stronger effect = lower value 1.01 | S. cerevisiae deletion strains, locus YMR125W, strain sto1, stronger effect = lower value 1.01 | S. cerevisiae deletion strains, locus YMR129W, stronger effect = lower value 1.02 | S. cerevisiae deletion strains, locus YMR205C, strain PFK2, stronger effect = lower value 0.992 | S. cerevisiae deletion strains, locus YMR223W, strain ubp8, stronger effect = lower value 1.03 | S. cerevisiae deletion strains, locus YMR231W, strain pep5, stronger effect = lower value 1.02 | S. cerevisiae deletion strains, locus YMR263W, strain SAP30, stronger effect = lower value 0.982 | S. cerevisiae deletion strains, locus YMR307W, strain GAS1, stronger effect = lower value 1.09 | S. cerevisiae deletion strains, locus YNL067W, strain RPL9B, stronger effect = lower value 0.973 | S. cerevisiae deletion strains, locus YNL071W, strain lat1, stronger effect = lower value 1.02 | S. cerevisiae deletion strains, locus YNL128W, strain TEP1, stronger effect = lower value 1 | S. cerevisiae deletion strains, locus YNL153C, strain GIM3, stronger effect = lower value 0.981 | S. cerevisiae deletion strains, locus YNL183C, strain NPR1, stronger effect = lower value 0.952 | S. cerevisiae deletion strains, locus YNL209W, strain ssb2, stronger effect = lower value 1 | S. cerevisiae deletion strains, locus YNL233W, strain BNI4, stronger effect = lower value 0.977 | S. cerevisiae deletion strains, locus YNL248C, strain rpa49, stronger effect = lower value 1.02 | S. cerevisiae deletion strains, locus YNL250W, strain rad50, stronger effect = lower value 0.981 | S. cerevisiae deletion strains, locus YNL271C, strain bni1, stronger effect = lower value 0.986 | S. cerevisiae deletion strains, locus YNL298W, strain CLA4, stronger effect = lower value 0.985 | S. cerevisiae deletion strains, locus YNL307C, strain MCK1, stronger effect = lower value 0.98 | S. cerevisiae deletion strains, locus YNL322C, strain KRE1, stronger effect = lower value 0.99 | S. cerevisiae deletion strains, locus YNR049C, strain mso1, stronger effect = lower value 1 | S. cerevisiae deletion strains, locus YNR052C, strain pop2, stronger effect = lower value 0.996 | S. cerevisiae deletion strains, locus YOL006C, strain TOP1, stronger effect = lower value 0.953 | S. cerevisiae deletion strains, locus YOL012C, strain htz1 0.717 | S. cerevisiae deletion strains, locus YOL147C, strain pex11, stronger effect = lower value 0.99 | S. cerevisiae deletion strains, locus YOR001W, strain rrp6, stronger effect = lower value 1.02 | S. cerevisiae deletion strains, locus YOR061W, strain CKA2, stronger effect = lower value 0.999 | S. cerevisiae deletion strains, locus YOR069W, strain VPS5, stronger effect = lower value 0.996 | S. cerevisiae deletion strains, locus YOR070C, strain gyp1, stronger effect = lower value 1.02 | S. cerevisiae deletion strains, locus YOR080W, strain dia2, stronger effect = lower value 1.02 | S. cerevisiae deletion strains, locus YOR083W, strain WHI5, stronger effect = lower value 1.01 | S. cerevisiae deletion strains, locus YOR106W, strain vam3, stronger effect = lower value 0.988 | S. cerevisiae deletion strains, locus YOR136W, strain idh2, stronger effect = lower value 1.01 | S. cerevisiae deletion strains, locus YOR144C, strain elg1, stronger effect = lower value 0.994 | S. cerevisiae deletion strains, locus YOR184W, strain ser1, stronger effect = lower value 0.989 | S. cerevisiae deletion strains, locus YOR231W, strain MKK1, stronger effect = lower value 0.979 | S. cerevisiae deletion strains, locus YOR265W, strain rbl2, stronger effect = lower value 1.01 | S. cerevisiae deletion strains, locus YOR270C, strain vph1, stronger effect = lower value 1.04 | S. cerevisiae deletion strains, locus YOR290C, strain snf2, stronger effect = lower value 1.01 | S. cerevisiae deletion strains, locus YOR316C, strain cot1, stronger effect = lower value 0.985 | S. cerevisiae deletion strains, locus YPL051W, strain arl3, stronger effect = lower value 1.02 | S. cerevisiae deletion strains, locus YPL055C, strain LGE1, stronger effect = lower value 1.01 | S. cerevisiae deletion strains, locus YPL078C, strain atp4, stronger effect = lower value 1.02 | S. cerevisiae deletion strains, locus YPL106C, strain sse1, stronger effect = lower value 0.998 | S. cerevisiae deletion strains, locus YPL240C, strain hsp82, stronger effect = lower value 1.01 | S. cerevisiae deletion strains, locus YPL241C, strain CIN2, stronger effect = lower value 1 | S. cerevisiae deletion strains, locus YPL256C, strain CLN2, stronger effect = lower value 0.948 | S. cerevisiae deletion strains, locus YPR119W, strain clb2, stronger effect = lower value 0.99 | S. cerevisiae deletion strains, locus YPR141C, strain kar3, stronger effect = lower value 0.985 | S. cerevisiae deletion strains, locus YPR163C, strain tif3, stronger effect = lower value 0.99 | S. cerevisiae deletion strains, locus YPR167C, strain met16, stronger effect = lower value 0.989 | S. cerevisiae deletion strains, strain wtn01, stronger effect = lower value 0.989 | S. cerevisiae strains, strain wild type, stronger effect = lower value 1.01
